Our source for the growth inhibition values is PubChem BioAssay (NCI).

Compounds without any hit were thinned out: in the full panel of roughly 79,000, 15% have a hit. A number with no mark means an inactive call. The source made the active and inactive calls. Rule as the data show it: active = growth inhibition above about 70%; inactive = the rest.

A short description of the test: NCI Yeast Anticancer Drug Screen. Data for the rad50 strain (AID 155).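 Also: 0% = growth of vehicle-only cultures of the same strain.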 The settings on record: S. cerevisiae rad50 strain growth inhibition; at 5.0 µM (retest, dose inferred, filed as 0.5); hits give high values. A digest of the protocol: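 Vehicle-treated cultures provide the reference for the growth inhibition reported for compound-exposed, repair-deficient yeast.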
Regarding `CCC(c1ccc(OC)cc1)C(O)(CC)c1ccc(OC)cc1` (stereo not given), the growth inhibition was -4%.
In the case of `Cc1c(Cl)c(S(N)(=O)=O)cc2c1NC=NS2(=O)=O` it was 10%; in that of `CCCCCCCCNc1ncnc2c1cnn2C`, -2%.
For `Cc1cc(N)c(C)c2c1[nH]c1ccc(Br)cc12` the value was 1%.
For the compound `C(=C\c1cnnc2ccccc12)/c1ccco1`, the growth inhibition was 2%.
In the case of `Cc1cc(N(CCCCl)CCCCl)ccc1C=Nc1cccc(Cl)c1` it was -7%.
For `CCC[CH2][Sn]([CH2]CCC)([O]C(=O)c1cc(F)ccc1F)[O]C(=O)c1cc(F)ccc1F` the value was 42%; for `O=[N+]([O-])c1ccc(N2N=NC(CN3CCOCC3)C2N2CCOCC2)cc1` (stereo not given), 5%.
In the case of `O=CC(I)=C(c1ccccc1)c1ccccc1`, the growth inhibition was 21%.
For `CCC/C(=N\O)S(=O)(=O)c1ccc(NN=O)nc1` the value was -18%; for `COc1cc(Cc2n[nH]c(=S)n2-c2ccccc2)c(S(N)(=O)=O)cc1OC`, 4%.
With `CC(=O)Nc1ccc(C(C)(C)c2ccc(C)cc2)cc1`, the growth inhibition was 0%.
`CC(C)=NOc1ccc([N+](=O)[O-])cc1[N+](=O)[O-]`: the growth inhibition is 19%.
In the case of `CC(=O)Nc1ccc2c(c1)C(S)c1ccccc1-2` (stereo not given) it was -5%; in that of `CCN1CC(=O)N(C)C1=S`, -9%; in that of `[O-][n+]1c(-c2ccccc2)c(Cl)c(-c2ccccc2)n1O`, 4%.
For `CCCCCCCCCCCCCCCCN(C)c1ccc(S(=O)(=O)O)cc1[N+](=O)[O-]`, the growth inhibition is 43%.
In the case of `Cc1ccc2c(c1)-c1c(c3c(c4c1-c1cc(C)ccc1CC4)C(=O)OC3=O)CC2` it was 14%.
Consider `C[N+](C)(CCO)Cc1ccccc1`, for which the growth inhibition was -4%.
Consider `CCOC(=O)C(C)(C)Oc1ccc2c(=O)cc(-c3ccccc3)oc2c1`, for which the growth inhibition is -8%.
For `CS(=O)c1cc(=O)c2ccccc2s1` (stereo not given) the value was 6%; for `COC(=O)c1c[nH]c2ccc(Br)cc12`, -3%; for `CCCCN1C(=O)C(=O)N(c2ccccc2)C1=O`, -6%.
`Cc1cc(N)c2cc(OCCOc3ccc4nc(C)cc(N)c4c3)ccc2n1`: the growth inhibition was 68%.
As for `Cc1c2c(c(C)c3c4c(oc13)CCCC4)C=NCC2`, the growth inhibition is -4%.
In the case of `CCCC(c1ccc(O)cc1)c1ccc(O)cc1` it was 1%; in that of `CC(C)=NNc1ncnc2nc[nH]c12`, 11%.
For `Clc1ccc(C2=Nc3ccccc3SC(c3ccc(Cl)c(Cl)c3)C2)c(Cl)c1` (stereo not given) the value was 16%; for `N#Cc1c(Cl)nsc1-c1ccc([N+](=O)[O-])cc1`, -6%; for `C=CCSc1nc2ccccc2c(=O)n1Cc1ccco1`, 50%.
In the case of `COC(=O)CSc1nc2[nH]c(SC)c(C(N)=O)c2c(=O)n1-c1ccccc1` it was -2%; in that of `Cc1cc2oc3c(ccc(=O)n3C)c(=O)c2c(C)c1Cl`, 9%; in that of `CC(=O)SC1C(=O)N(C)C(SC(C)=O)C(=O)N1C` (stereo not given), -5%.
In the case of `CCCCCCCCCCCCCCCCOCC(Cl)COP(=O)(O)OP(=O)(O)OCC1OC(n2cc(C)c(=O)[nH]c2=O)CC1O` (stereo not given), the growth inhibition is 27%.
Regarding `CCCCCCCCCCNC(=O)CBr`, the growth inhibition was 2%.
In the case of `O=Cc1c(Cn2ccnc2)c2cc([N+](=O)[O-])ccc2n1Cc1ccccc1` it was 5%; in that of `C=C(C)C1CC2=C(O1)C(=O)c1ccccc1C2=O` (stereo not given), 8%; in that of `CC(C)C1=CC2=CCC3C(C)(C(=O)O)CCCC3(C)C2CC1` (stereo not given) (tested in a mixture with another compound), -8%.
Turning to `ClCC1CSC2(CCCCC2)O1` (stereo not given), the growth inhibition is 16%.
As for `Oc1cccc2ccc(SSc3ccc4cccc(O)c4n3)nc12`, the growth inhibition is 99% (active).
